HSF1 inh = HSF1 inhibitors in luciferase reporter cells, primary screen, cell-based, NIH3T3, luminescence; 300,000 tested, 0.77% active; NIH3T3-HGL HSE-luciferase, MG132-induced, luminescence 8 h; hits give low values; activity change, negative = inhibition, % at 7.5 µM (by protocol);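 active = more than half of replicate wells show activity change below -50%, luminescence cut by over half; inconclusive = some wells, but at most half, below -50%; inactive = no replicate well below -50%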;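 also: luciferase reports HSF-1 transcriptional activity via heat shock element; 0% = median of DMSO wells and -100% = zero luminescence signal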
HSF1 activator = HSF-1 activators, primary screen, NIH3T3-HGL cells, MG132 stress, luminescence, single point; NIH3T3-HGL HSF-1 luciferase reporter, 8 h; 100% = twice DMSO control signal; activation, % at 9 µM; 300,000 tested, 1.7% active; AID 504408, 2011;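 active = mean replicate activation of at least 50% with a set share of replicates each reaching 50%; inconclusive = only one of those two conditions met; inactive = mean below 50% and too few replicates reaching it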;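 also: 0% = median of the neutral control wells and 100% = twice that signal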
Wnt bcat act = Wnt/beta-catenin pathway activators, primary screen, cell-based, plate reader, single point. Wnt/beta-catenin reporter cell assay, activator. activation, % at 9.35 µM. 300,000 tested, 1.2% active. AID 743398, 2014; in the data active = activation above about 30%, passing the limit was not always enough; inconclusive = no clear call, values can overlap the other calls;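 also: 0% = neutral control wells and 100% = positive control wells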
esBAF inh = Bmi1 luciferase reporter increase in mESCs, primary screen, esBAF inhibitor project, mouse ES cells, Bmi1 luciferase knock-in, single point. 24 h; 100% = twice the neutral-well signal. 350,000 tested, 2% active. reporter increase, % at 12.5 µM; in the data active = activation above about 40%; inconclusive = no clear call, values can overlap the other calls;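 also: 0% = median of the plate's neutral control wells and 100% = double that signal; a rise in the Bmi1 reporter signal indicates esBAF inhibition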
MITF TRPM1 HTS = activators of MITF-driven TRPM1 promoter reporter, primary screen, cell-based, SK-MEL-5, luciferase, single point; activation, % at 12.5 µM; SK-MEL-5 TRPM1-promoter luciferase, 24 h; % of positive control, neutral wells = 0; AID 588334, 2011; 300,000 tested, 0.75% active;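 active = mean activation of at least 80% with every replicate also reaching 80%; inconclusive = mean reaches 80% but some replicate falls short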;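 also: 0% = neutral control wells and 100% = parthenolide positive control wells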
* marks the source's active call; other numbers are inactive results. Hits are enriched below; roughly 3.8% of the tested compounds scored in any of these assays.

Results for C=C(C(=O)c1ccccc1)C(c1ccccc1)C(C)C(=O)c1ccccc1 (stereo not drawn) ?
HSF1 inh: 46.9; HSF1 activator: 62.5*; Wnt bcat act: -13.1; MITF TRPM1 HTS: -7.4

Results for Cc1cccc2cc(-c3nc4c(C)cccn4c3NCc3ccco3)c(=O)[nH]c12 ?
HSF1 inh: 10.4; HSF1 activator: 11.9; Wnt bcat act: -0.8; esBAF inh: 7.1; MITF TRPM1 HTS: -5.1

Results for O=C(Cn1cc(C(=O)c2ccco2)c2ccccc21)NC1CCCCC1 ?
HSF1 inh: -87.0*; HSF1 activator: -89.7; Wnt bcat act: -2.1; MITF TRPM1 HTS: -13.9

What do the screens show for `Cn1c(=O)c2cn(-c3ccccc3)cc2n(C)c1=O`?
HSF1 inh: -3.0; HSF1 activator: -15.1; Wnt bcat act: -0.6; esBAF inh: 4.0; MITF TRPM1 HTS: 22.0

How did COc1cc(NC(=O)c2csc(-c3ccncc3)n2)cc(C(=O)Nc2cccc(C(F)(F)F)c2)c1 do in these assays?
HSF1 inh: -29.2; HSF1 activator: -32.9; Wnt bcat act: -1.1; esBAF inh: 17.5; MITF TRPM1 HTS: -1.9

What do the screens show for `CC(C)(C)c1ccc(/C=C(\c2nc3ccccc3[nH]2)S(=O)(=O)c2ccccc2)cc1`?
HSF1 inh: 60.2; HSF1 activator: 57.1*; esBAF inh: -65.8; MITF TRPM1 HTS: -90.4

How did COc1cccc(CN2[C@@H](CO)[C@@H]3c4ccccc4N(C(=O)CC(F)(F)F)C[C@@H]32)c1 do in these assays?
esBAF inh: -2.4

Results for O=C(Nc1ccc(Oc2cccnc2)cc1)c1ccccc1F ?
HSF1 inh: 15.1; HSF1 activator: 21.9; Wnt bcat act: 18.4; esBAF inh: 60.3*; MITF TRPM1 HTS: 74.1

What do the screens show for `N#Cc1c(-c2cccnc2)c2c([nH]c1=O)-c1ccccc1OC2`?
HSF1 inh: -3.1; HSF1 activator: -9.2; Wnt bcat act: 43.7*; esBAF inh: 2.6

Results for N#Cc1ccc(/C=C(\C(=O)C(=O)O)c2ccc3ccccc3n2)cc1 ?
HSF1 inh: 30.1; HSF1 activator: 34.5; Wnt bcat act: 0.8; esBAF inh: 32.1; MITF TRPM1 HTS: 39.2

Results for Cc1ccc(-c2noc(CCC(=O)Nc3cc(C)ccn3)n2)cc1 ?
HSF1 inh: 26.6; HSF1 activator: 69.1*; Wnt bcat act: -1.9; esBAF inh: -0.4

Results for CCN(CC)C(=O)COc1coc(CN2CCN(c3ccc(F)cc3)CC2)cc1=O ?
HSF1 inh: -61.6*; HSF1 activator: -69.3; Wnt bcat act: -1.2; esBAF inh: 0.4; MITF TRPM1 HTS: 7.9

How did Cc1ccc(C(=O)Nc2sc(C)c(-c3ccccc3)c2C(N)=O)cc1[N+](=O)[O-] do in these assays?
HSF1 inh: -81.5*; HSF1 activator: -83.4; Wnt bcat act: -14.5; esBAF inh: -56.7; MITF TRPM1 HTS: -18.9

Results for CC1=C(C(=O)Nc2ccc(C)cc2C)C(c2cccs2)NC(=S)N1 (stereo not drawn) ?
HSF1 inh: -6.4; HSF1 activator: -2.6; esBAF inh: -0.5; MITF TRPM1 HTS: -9.4

What do the screens show for `Cc1cc(C)n2nc(-c3ccc(F)cc3)cc2n1`?
Wnt bcat act: 2.3; esBAF inh: 54.5*

What do the screens show for `Cc1ccc(NC2=C/C(=N/S(=O)(=O)c3cccs3)c3ccccc3C2=O)cc1`?
HSF1 inh: -94.2*; HSF1 activator: -94.2; Wnt bcat act: -13.1; MITF TRPM1 HTS: -104.9

Results for Cc1ccc(NC(=O)C(SCC(=O)O)c2ccccc2)cc1C (stereo not drawn) ?
HSF1 inh: -4.6; HSF1 activator: -8.5; Wnt bcat act: 10.7; MITF TRPM1 HTS: -3.8

Results for COc1ccc(NC(=O)N[C@@H]2C=C[C@@H](CC(=O)NC3CCCCC3)O[C@H]2CO)cc1 ?
esBAF inh: -5.3

How did Cc1nc2ccccc2c(=O)n1Nc1cccc(Cl)c1 do in these assays?
HSF1 inh: -1.7; HSF1 activator: 10.4; Wnt bcat act: -4.9; MITF TRPM1 HTS: -3.0

Results for Cc1cccc(N(C(=O)c2ccco2)C(C(=O)NC2CCCC2)c2cccnc2)c1C (stereo not drawn) ?
HSF1 inh: -78.9*; HSF1 activator: -84.3; Wnt bcat act: -0.7; esBAF inh: -2.3; MITF TRPM1 HTS: 1.8

How did C[C@@H]1CN([C@H](C)CO)C(=O)c2cc(NS(C)(=O)=O)ccc2O[C@@H]1CN(C)C(=O)Nc1ccc2c(c1)OCO2 do in these assays?
esBAF inh: 4.5

Bioassay records from PubChem BioAssay.
